According to PubChem BioAssay (Tox21):
Results filed as inconclusive are left out. Values without a mark were called inactive. Active and inactive are the calls of the source. Calls follow the shape of the dose curve; as a rule, active = well fitted activation curve with a large enough effect in the signal ratio in the repeat runs (not every such curve was filed as active); inconclusive = weak or mixed curves; inactive = flat fitted curve, though single readings scatter; the % refers to the signal ratio.

assay: qHTS assay to identify small molecule agonists of the TGF-beta/Smad signaling pathway (AID 1346859); details: SBE-bla HEK293T, TGF-beta/Smad beta-lactamase reporter, 5 h; series mostly up to 76.8 µM; activation: at the top concentration
Source text: U.S. Tox21 Program National Center for Advancing Translational Sciences [NCATS] NIH Chemical Genomics Center [NCGC] U.S. Environmental Protection Agency [EPA] National Institutes of Environmental Health Sciences [NIEHS] National Toxicology Program [NTP] U.S. Food and Drug Administration [FDA] Tox21 Assay Overview: Transforming growth factor beta (TGF-beta) superfamily consists of a large number of structurally related dimeric proteins that act as hormones or local mediators in regulating a wide range of biological functions. This superfamily includes TGF-betas themselves, the bone morphogenetic proteins (BMPs) and the activins. These ligands induce oligomerization of serine/threonine receptor kinases and phosphorylate the cytoplasmic signaling molecules of Smad protein family. CellSensor SBE-bla HEK 293T cell line (Life Technologies, Carlsbad, CA), responsive to TGF-beta was used to screen Tox21 10K compound library for identification of agonists/antagonists of the Smad signaling pathway. This cell line contains a beta-lactamase reporter gene under control of the Smad binding element (SBE) stably integrated into HEK 293T cells.
Tox21 Assay Protocol Summary: SBE-bla HEK 293T cells were dispensed at 4,000/well in 6 uL of assay medium into black wall/clear-bottom 1536-well plates using a Multidrop Combi (ThermoFisher Scientific, Waltham, MA) dispenser. After the assay plates were incubated at 37 C and 5% CO2 for an overnight, 23 nL of compounds dissolved in DMSO, positive controls or DMSO only was transferred to the assay plate by a Pintool station (Kalypsys, San Diego, CA). The assay plates were incubated at 37 C and 5% CO2 for 5 hr. One uL of LiveBLAzer B/G FRET substrate (Life Technologies) was added using a Flying Reagent Dispenser (Aurora Discovery, San Diego, CA) and the plates were incubated at room temperature for 2 hr. Fluorescence intensity (405 nm excitation, 460 nm and 530 nm emissions) was measured using an Envision plate reader (PerkinElmer, Shelton, CT).
% is scaled to controls: 0 for no effect and ±100 for the full control effect.

| Compound | activation | outcome |
| --- | --- | --- |
| CC(Cl)(Cl)Cl | 1.98% |  |
| Brc1c(Br)c(Br)c(Br)c(Br)c1Br | 3.82% [at 6.97 µM] |  |
| C=CCc1cc(OC)c2c(c1)OCO2 | 3.3% |  |
| CCCCCCCCBr | 0.104% |  |
| Cc1ccc2c(c1)C1CN(C)CCC1N2 (stereo not given) | 3.74% [at 15.8 µM] |  |
| Cc1cccc2sc3nncn3c12 | 0.447% |  |
| COc1ccc2c(C(=O)c3ccc(Cl)cc3)c(C)n(CC(=O)O)c2c1 | -0.216% [at 35.3 µM] |  |
| C#CCOC(=O)/C=C(C)/C=C/CC(C)CCCC(C)C (stereo not given) | 4.2% |  |
| CC(C)(C)c1cc(O)ccc1O |  | inactive |
| CCOc1cc(OP(=S)(OC)OC)nc(CC)n1 | -0.593% |  |
| CCCCCCCC(=O)Cl | -0.124% |  |
| CCN(CCO)CCO | 2.86% |  |
| CCOC(=O)NC(C)(C)Cc1ccc(Cl)cc1 | 1.82% [at 35.3 µM] |  |
| ClCCN1CCCC1 | 3.19% [at 35.3 µM] |  |
| CC[C@@H](CO)NC(=O)[C@@H]1C=C2c3cccc4c3c(cn4C)C[C@H]2N(C)C1 | 1.08% [at 35.3 µM] |  |
| CC1N=C(N)OC1c1ccccc1 (stereo not given) | -7.97% |  |
| ClCCCCl | -2.25% |  |
| O=P(O)(O)CN(CP(=O)(O)O)CP(=O)(O)O |  | inactive |
| O=C/C=C/c1ccco1 | 2.8% |  |
| Cl/C=C/CCl | -1.77% |  |

| Compound | activation | outcome |
| --- | --- | --- |
| CCN[C@H](C)Cc1cccc(C(F)(F)F)c1 | -3.63% |  |
| Cn1c(CCCC(=O)O)nc2cc(N(CCCl)CCCl)ccc21 | -0.594% [at 35.3 µM] |  |
| c1ccc2c(c1)CCNC2 | -4.84% |  |
| O=c1[nH]c2ccccc2n1C1CCNCC1 | -1.71% [at 35.3 µM] |  |
| N[C@@H]1C[C@H]1c1ccccc1 | -3.39% [at 35.3 µM] |  |
| BrCc1ccc(Br)cc1 | -1.19% |  |
| COP(=O)(OC)O/C(C)=C/C(=O)N(C)C | 2.64% |  |
| CS(=O)(=O)c1ccc(C(=O)C2C(=O)CCCC2=O)c(Cl)c1COCC(F)(F)F | -2.85% |  |
| CCOC(=O)C(SP(=S)(OC)OC)c1ccccc1 (stereo not given) | 2.75% |  |
| Cn1c(N)nc2c3cccnc3ccc21 | -0.241% |  |
| COc1ccc(CN2CCNCC2)c(OC)c1OC | -3.29% [at 35.3 µM] |  |
| CC(C)(C)C(=O)C(Cl)Cl | 2.07% |  |
| C=C1CC[C@@]2(O)[C@H]3Cc4ccc(O)c5c4[C@@]2(CCN3CC2CC2)[C@H]1O5 | 0.491% [at 35.3 µM] |  |
| O=c1[nH]c2ccccc2o1 | 2.83% |  |
| COc1ccccc1OC | -0.371% |  |
| N=C(N)[Se] | -0.282% |  |
| CCC(C)(C#N)N=NC(C)(C#N)CC (stereo not given) | -0.0559% |  |
| CCN1CCCC1CNC(=O)C(O)(c1ccccc1)c1ccccc1 (stereo not given) | 1.6% [at 35.3 µM] |  |
| CON(C)C(=O)Nc1ccc(Br)cc1 | 0.0119% |  |
| Oc1ccc2c3c1O[C@H]1[C@@H](O)C=C[C@H]4[C@@H](C2)NCC[C@@]341 | 0% |  |
